Measured values reported in the supplement of paper PMC10127200.
Where a name gives a salt, the structure may show the parent alone.

What was measured:
Assay in all cases: Euclidean distance of Cell Painting phenotypic profile (signed KS, 77 features) to DMSO centroid (dimensionless distance); 5 or 10 uM (library dependent); higher = stronger phenotypic change vs DMSO (phenoactivity)
Settings in all cases: 48 h
786-O = system: 786-O
Method in brief: (§1)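 Harmony extracted 77 features from 20X confocal images (9 fields/well) of stained cells, scoring each as a signed Kolmogorov-Smirnov statistic against same-plate vehicle wells. The cells, five cancer lines and a healthy fibroblast line, had received library compounds for 48 h at 10 or 5 uM depending on library, with 0.1% DMSO final. Phenoactivity is the Euclidean distance from each plate-position-corrected, correlation-weighted, top-dose replicate-averaged profile to the median vehicle profile.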

A549 = system: A549
Method in brief: as §1

DU145 = system: DU145
Method in brief: as §1

FB = system: FB
Method in brief: as §1

HEPG2 = system: HEPG2
Method in brief: as §1

OVCAR4 = system: OVCAR4
Method in brief: as §1

| Compound | Euclidean distance (786-O) | Euclidean distance (A549) | Euclidean distance (DU145) | Euclidean distance (FB) | Euclidean distance (HEPG2) | Euclidean distance (OVCAR4) |
| --- | --- | --- | --- | --- | --- | --- |
| COc1cc(NC(=O)c2ccccn2)ccc1Cl | 1.08 | 0.966 | 0.845 | 1.02 | 0.638 | 1.19 |
| CC(C)(Sc1cc(C(C)(C)C)c(O)c(C(C)(C)C)c1)Sc1cc(C(C)(C)C)c(O)c(C(C)(C)C)c1 [Probucol] | 0.793 | 0.681 | 0.734 | 0.921 | 1.07 | 1.14 |
| CC(=O)CCCCn1c(=O)c2c(ncn2C)n(C)c1=O [Pentoxifylline] | 1.07 | 0.613 | 1.06 | 1.39 | 0.754 | 1.67 |
| Cc1cc2ncnn2cc1Nc1ncc2c(n1)n(C1CCOCC1)c(=O)n2C | 1.35 | 1.07 | 1.33 | 1.79 | 0.714 | 0.718 |
| CCCS(=O)(=O)N[C@H]1C[C@@H](N(C)c2ncnc3[nH]ccc23)C1 | 0.905 | 1.03 | 1.02 | 1.03 | 0.71 | 1.17 |
| C[C@H](NC(=O)[C@@H](Cc1ccc2ccccc2c1)NC(=O)[C@@H](C)N)C(=O)N[C@@H](Cc1c[nH]c2ccccc12)C(=O)N[C@H](Cc1ccccc1)C(=O)N[C@@H](CCCCN)C(N)=O | 1.39 | 0.626 | 1.01 | 0.873 | 2.01 | 1.29 |
| CC#CC(=O)N1CC[C@@H](n2c(=O)n(-c3ccc(Oc4ccccc4)cc3)c3c(N)ncnc32)C1 [ONO-4059 (GS-4059) hydrochloride] | 1.09 | 0.871 | 1.8 | 1.99 | 0.863 | 0.627 |
| O=C([O-])c1ccccc1O.[Na+] [Sodium salicylate] | 0.657 | 0.529 | 0.888 | 0.714 | 0.709 | 0.92 |
| CCOc1ccccc1OC(c1ccccc1)C1CNCCO1 (configuration not stated) [Reboxetine mesylate] | 1.05 | 0.873 | 2.32 | 0.844 | 2.49 | 0.786 |
| Cc1ccc(C(=O)c2ccc(CC(=O)O)n2C)cc1 [Tolmetin] | 1.07 | 0.65 | 0.844 | 1.14 | 0.964 | 0.922 |
| COCCc1ccc(OCC(O)CNC(C)C)cc1 (configuration not stated) [Metroprolol succinate] | 0.936 | 0.527 | 0.62 | 1.14 | 0.935 | 1.9 |
| CC(=O)Oc1cc(C(C)C)c(OCCN(C)C)cc1C [Moxisylyte hydrochloride] | 0.394 | 0.612 | 1.83 | 1.12 | 0.369 | 0.608 |
| COc1ccc2[nH]c([S@@+]([O-])Cc3ncc(C)c(OC)c3C)nc2c1 [NEXIUM (esomeprazole magnesium)] | 1.31 | 0.829 | 1.47 | 0.904 | 1.81 | 1.65 |
| O=C(N/N=C/c1ccc([N+](=O)[O-])o1)c1ccc(O)cc1 [Nifuroxazide] | 1.64 | 1.52 | 0.846 | 1.33 | 2.82 | 1.2 |
| Cc1cc(Cn2cnc3c2CC(C(=O)O)N(C(=O)C(c2ccccc2)c2ccccc2)C3)ccc1N(C)C (configuration not stated) | 0.67 | 1.03 | 1.03 | 1.08 | 0.529 | 0.828 |
| O=C1NC(=O)/C(=C/c2ccc3nccc(-c4ccncc4)c3c2)S1 | 1.74 | 2.75 | 2 | 1.86 | 0.698 | 2.91 |
| CC(C)CCNC(=O)[C@H](CC(C)C)NC(=O)[C@H]1O[C@@H]1C(=O)O [Loxistatin Acid (E-64C)] | 1.6 | 2.18 | 1.48 | 1.04 | 1.44 | 1.5 |
| CCN1CCN(C(=O)N[C@@H](C(=O)N[C@@H]2C(=O)N3C(C(=O)O)=C(CSc4nnnn4C)CS[C@H]23)c2ccc(O)cc2)C(=O)C1=O [Cefoperazone] | 1.77 | 0.776 | 0.917 | 1.45 | 0.854 | 1.24 |
| O=c1[nH]cnc2c1ncn2[C@H]1CC[C@@H](CO)O1 [Didanosine] | 1.21 | 1.3 | 1.12 | 0.891 | 0.649 | 0.793 |
| Cc1ccc(Nc2nccc(N(C)c3ccc4c(C)n(C)nc4c3)n2)cc1S(N)(=O)=O | 2.42 | 2.34 | 1.99 | 2.87 | 1.93 | 1.6 |
| O=c1ccc2ccc(O)c(O)c2o1 [Daphnetin] | 1.49 | 0.859 | 0.975 | 1.15 | 1.18 | 0.972 |
| CC(C)(C)C#Cc1cc(N(C(=O)[C@H]2CC[C@H](C)CC2)[C@H]2CC[C@H](O)CC2)c(C(=O)O)s1 [VX-222 (VCH-222. Lomibuvir)] | 0.681 | 0.474 | 1.14 | 0.678 | 2.05 | 0.601 |
| CCN(CCCc1ccccc1)CCCc1ccccc1 [Alverine Citrate] | 0.97 | 1.06 | 1.22 | 1.12 | 0.789 | 1.01 |
| CC(C)n1nc(-c2ccc3oc(N)nc3c2)c2c(N)ncnc21 | 3.74 | 3.47 | 2.16 | 5.4 | 2.31 | 3.52 |

| Compound | Euclidean distance (786-O) | Euclidean distance (A549) | Euclidean distance (DU145) | Euclidean distance (FB) | Euclidean distance (HEPG2) | Euclidean distance (OVCAR4) |
| --- | --- | --- | --- | --- | --- | --- |
| CCCCCCCCCCCC(=O)O [Lauric Acid] | 1.1 | 0.784 | 1.21 | 1.34 | 0.884 | 0.985 |
| O=C(O)C1=C(CSc2nnnn2CS(=O)(=O)O)CS[C@@H]2[C@H](NC(=O)[C@H](O)c3ccccc3)C(=O)N12 [Cefonicid sodium] | 0.931 | 0.892 | 0.858 | 1.26 | 0.665 | 1.46 |
| CCOC(=O)Nc1cc(-c2ccc(C)c(NS(C)(=O)=O)c2)nn2c(C)nnc12 [Bromosporine] | 3.34 | 2.36 | 2.42 | 4.35 | 1.13 | 2.35 |
| C[C@@H]1CN(C(=O)c2ccc(NC(=O)c3cc(O[C@H](C)c4c(Cl)ccc(F)c4Cl)c(N)nn3)cc2)C[C@H](C)N1 [Ensartinib (X-396) dihydrochloride] | 5.01 | 4.53 | 3.15 | 4.29 | 3.74 | 3.35 |
| Nc1ncnc2c1c(-c1cnc3[nH]ccc3c1)nn2C1CCCC1 | 4.92 | 5.03 | 4.39 | 4.32 | 4.53 | 3.29 |
| O=C(O)COC(=O)Cc1ccccc1Nc1c(Cl)cccc1Cl [Aceclofenac] | 1.26 | 0.455 | 1.1 | 0.795 | 0.607 | 0.86 |
| COc1ccccc1S(=O)(=O)Nc1ccc2c(c1)CN(C)C(=O)N2 | 1.98 | 1.83 | 1.91 | 2.84 | 2.74 | 1.87 |
| COC(=O)c1ccc2c(C(=Nc3ccc(N(C)C(=O)CN4CCN(C)CC4)cc3)c3ccccc3)c(O)[nH]c2c1 [Nintedanib Ethanesulfonate Salt] | 3.68 | 3.84 | 2.5 | 4.88 | 3.9 | 4.19 |
| CC(O)c1cc(C(=O)N[C@@H](C)Cn2ccc(-c3ccc(C#N)c(Cl)c3)n2)n[nH]1 (some centres not stated) [Darolutamide (ODM-201)] | 0.846 | 0.505 | 1.04 | 1.05 | 0.543 | 0.668 |
| N#Cc1c(O)c2c(-c3ccc(-c4ccccc4O)cc3)csc2[nH]c1=O | 1.12 | 1.26 | 0.976 | 0.818 | 0.746 | 1.78 |
| Nc1ccc(S(=O)(=O)NC(=O)c2ccccc2)cc1 [Sulfabenzamide] | 0.937 | 0.388 | 0.77 | 0.837 | 0.665 | 1.75 |
| CCC(c1ccccc1)c1c(O)c2ccccc2oc1=O (configuration not stated) [Phenprocoumon] | 0.851 | 1.11 | 0.728 | 1.04 | 0.975 | 0.957 |
| CC(C)C(=O)c1c(C(C)C)nn2ccccc12 [Ibudilast] | 0.973 | 0.58 | 0.981 | 0.71 | 0.459 | 1.29 |
| Cc1cnc(CNC(=O)c2c(=O)c3ccc(N4CCCN(C)CC4)nc3n3c2sc2ccccc23)cn1 | 2.93 | 3.26 | 2.7 | 3.86 | 2.18 | 3.31 |
| CC(C)(C)c1nc(-c2cccc(NS(=O)(=O)c3c(F)cccc3F)c2F)c(-c2ccnc(N)n2)s1 [Dabrafenib Mesylate] | 1.18 | 1.23 | 1.47 | 3.79 | 1.3 | 1.47 |
| CC(=O)N(O)CCCCCNC(=O)CCC(=O)N(O)CCCCCNC(=O)CCC(=O)N(O)CCCCCN [Deferoxamine mesylate] | 2.45 | 2.58 | 6.88 | 2.61 | 2.02 | 2.86 |
| Oc1c(I)cc(Cl)c2cccnc12 [Clioquinol] | 1.29 | 1.03 | 1.05 | 1.37 | 0.894 | 1.24 |
| CC[C@]1(O)C[C@@H]2CN(CCc3c([nH]c4ccccc34)[C@@](C(=O)OC)(c3cc4c(cc3OC)N(C)[C@H]3[C@@](O)(C(=O)OC)[C@H](OC(C)=O)[C@]5(CC)C=CCN6CC[C@]43[C@@H]65)C2)C1 [Vinblastine sulfate] | 3.25 | 3.68 | 4.31 | 3.49 | 3.33 | 3 |
| CN(C)[C@@H](CCOc1cccc2ccccc12)c1ccccc1 [Dapoxetine HCl] | 1.49 | 0.787 | 2.96 | 1.26 | 1.1 | 1.26 |
| CN(C)CCC(c1ccc(Cl)cc1)c1ccccn1 (configuration not stated) [Chlorpheniramine Maleate] | 1.37 | 0.807 | 1.01 | 1.23 | 1.4 | 1.15 |
| Cc1cncc(CN2CCC(=C3c4ccc(Cl)cc4CCc4cccnc43)CC2)c1 [Rupatadine Fumarate] | 1.51 | 1.15 | 1.34 | 1.22 | 1.69 | 1.27 |
| CC(C)(C#N)c1cc(Cn2cncn2)cc(C(C)(C)C#N)c1 [Anastrozole] | 1.11 | 0.727 | 0.702 | 0.902 | 0.572 | 1.41 |
| CCOC(=O)C1=C[C@@H](OC(CC)CC)[C@H](NC(C)=O)[C@@H](N)C1 [Oseltamivir phosphate] | 0.628 | 0.678 | 0.967 | 1.19 | 0.883 | 1.1 |
